Measurements: PubChem BioAssay (NCATS)
Inconclusive results are not listed. The source made the active and inactive calls. The call rests on the fitted dose curve; in most records, active means well fitted curve in the direction sought with a large enough effect; inconclusive means small, poorly fitted or top-dose-only effect, or another doubt; inactive means no such curve, though single readings can be large; an effect the other way counts as inactive or inconclusive.

Assays:
[1] = Cellular Toxicity (caspase-3) Jurkat (AID 655);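 further: cells exposed to compound for 16 h at 37 °C before reading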
How it was run: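 Luminescent caspase-3/7 readout (aminoluciferin substrate cleavage) in human T-cell leukemia Jurkat cells after 16 hr compound exposure. Concentration-response normalized to DMSO and 100 uM tamoxifen; AC50 by standard Hill equation.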

[2] = Cellular Toxicity (caspase-3) HUV-EC-C (AID 656)
How it was run: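 Luminescent caspase-3/7 activation (aminoluciferin substrate cleavage) in HUV-EC-C cells after 16 hr compound exposure, 37°C. Signal normalized to DMSO basal and 100 uM tamoxifen as 100%; AC50 from concentration-response fitted with the Hill equation.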

[3] = Cellular Toxicity (caspase-3) SHSY5Y (AID 657);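 further: cells exposed to compound for 16 hours at 37 °C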
How it was run: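 Luminescent caspase-3/7 readout (aminoluciferin release) in SH-SY5Y cells after 16 h compound exposure in complete medium. Activity scaled between DMSO basal and 10 uM staurosporine as 100%; concentration-response fitted to Hill equation for AC50.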

[4] = Cellular Toxicity (caspase-3) BJ (AID 658)
How it was run: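 qHTS, BJ fibroblasts, 1000 cells/well; 5 hr preincubation, 16 hr compound, 37 °C; Caspase-Glo 3/7 reagent, 1 hr RT; luminescence. DMSO = 0%, 10 uM staurosporine = 100%. Hill-equation AC50.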

[5] = Cellular Toxicity (caspase-3) MRC-5 (AID 659)
How it was run: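 MRC-5 fibroblasts, 1500/well; 16 h cpd, 37 °C; Caspase-Glo 3/7, 1 h RT; lumi read. Norm: DMSO = 0%, 10 uM staurosporine = 100%. Hill-fit AC50 from qHTS conc-response.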

[6] = Cellular Toxicity (caspase-3) Mesangial (AID 660);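 further: combined caspase 3 and 7 activity read by Caspase-Glo luminescence; cells exposed to compound for 16 h before the caspase read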
How it was run: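 Seed cells derived from normal human renal glomeruli, incubate 5 h, add compounds across concentrations and incubate 16 h at 37 °C. Caspase 3/7 activation is then quantified by luciferase light, with AC50 derived by Hill modeling.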

[7] = Cellular Toxicity (caspase-3) SK-N-SH (AID 661)
How it was run: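 Cells were seeded and incubated 5 hr at 37 °C, dosed with compound over a concentration range for 16 hr, then given Caspase-Glo 3/7 reagent for 1 hr at room temperature before luminescence reading.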

[8] = Cellular Toxicity (caspase-3) H-4-II-E (AID 663); details: Potency: caspase-3 activation;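 further: cells exposed to compound for 16 hr before readout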
How it was run: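 H-4-II-E rat hepatoma, 1500 cells/well, 5 hr settle at 37 °C; compound 16 hr, 37 °C, complete medium; Caspase-Glo 3/7, 20 min RT; luminescence. DMSO = 0%, 100 uM tamoxifen = 100%; Hill-equation AC50.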

[9] = Cellular Toxicity (caspase-3) Hek293 (AID 664);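 further: cells exposed to compound for 16 h at 37 °C before readout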
How it was run: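 qHTS, HEK293 (human embryonic kidney), 16 h cpd exposure in complete medium. Caspase-3/7 activation = luminescence increase; normalized to DMSO/100 uM tamoxifen; Hill-fit AC50.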

[10] = Cellular Toxicity (caspase-3) N2a (AID 665);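 further: compound exposure lasted 16 h at 37 °C before readout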
How it was run: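 Caspase-3/7 activation, measured as increased luminescence from aminoluciferin release, is quantified in mouse N2a cells exposed to compounds for 16 h. Values are normalized to DMSO and 10 uM staurosporine, with AC50 derived by Hill modelling.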

[11] = Cellular Toxicity (caspase-3) NIH 3T3 (AID 666);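 further: caspase signal read after 16 h compound exposure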
How it was run: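 Cells were plated at 1000 per well and incubated 5 hr at 37°C, then compound was added for 16 hr. Caspase-Glo 3/7 reagent followed for 20 min at room temperature before luminescence was read.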

[12] = Confirmation and Secondary Assay for Modulators of Hemoglobin Beta Chain Splicing at IVS2 654 locus (AID 910);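 further: HeLa cells stably carrying EGFP split by mutant beta-globin IVS2-654 intron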
How it was run: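 HeLa cells stably expressing EGFP interrupted by β-globin IVS2-654 intron, seeded overnight in Opti-MEM/2% FCS, then treated 2 days at 37 °C. Restored splicing read as total peak GFP intensity per well by laser scanning cytometry (488 nm excitation, 500–520 nm emission); 500 nM antisense PNA as control.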

[13] = target: Cytochrome P450 3A4 (Homo sapiens) (UniProt P08684); assay: qHTS Assay for Inhibitors and Substrates of Cytochrome P450 3A4 (AID 884); further: series mostly up to about 57 µM; nearly all actives have a fitted effect of over 50% in size
Chain of Cytochrome P450 3A4 (Homo sapiens) (P08684 whole entry, looked up): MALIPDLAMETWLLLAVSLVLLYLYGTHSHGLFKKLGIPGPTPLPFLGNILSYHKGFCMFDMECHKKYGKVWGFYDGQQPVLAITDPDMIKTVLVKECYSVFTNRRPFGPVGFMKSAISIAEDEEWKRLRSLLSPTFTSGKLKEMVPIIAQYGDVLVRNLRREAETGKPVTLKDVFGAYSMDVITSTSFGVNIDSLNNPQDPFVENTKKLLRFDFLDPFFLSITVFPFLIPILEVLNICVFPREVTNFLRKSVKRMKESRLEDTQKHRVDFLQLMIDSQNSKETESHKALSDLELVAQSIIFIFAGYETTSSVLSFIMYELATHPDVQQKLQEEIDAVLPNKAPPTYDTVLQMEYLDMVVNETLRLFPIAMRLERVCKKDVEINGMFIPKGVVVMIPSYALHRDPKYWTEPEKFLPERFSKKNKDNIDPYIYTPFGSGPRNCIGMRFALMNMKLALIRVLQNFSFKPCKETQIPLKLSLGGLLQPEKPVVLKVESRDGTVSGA
How it was run: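 Luminescent readout of luciferin produced by CYP3A4 (20 nM) dealkylation of Luciferin-PPXE, 25 uM (its KM). NADPH-driven reaction ran 60 min at RT after 10 min compound preincubation; data scaled to 57 uM ketoconazole as 100% inhibition.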

Measured: Potency

Cc1ccc(O)cc1
inactive: [1] | [2] | [3] | [4] | [5] | [6] | [7] | [8] | [9] | [10] | [11] | [12]

c1ccc2occc2c1
inactive: [1] | [2] | [3] | [4] | [5] | [6] | [7] | [8] | [9] | [10] | [11] | [13]

O=C(c1ccccc1)c1ccccc1
inactive: [1] | [2] | [3] | [4] | [5] | [6] | [7] | [8] | [9] | [10] | [11]

O=C(NO)c1ccccc1
inactive: [1] | [2] | [3] | [4] | [5] | [6] | [7] | [8] | [9] | [10] | [11] | [13]

CC(C)(C)c1ccc(O)c(O)c1
inactive: [1] | [2] | [3] | [4] | [5] | [6] | [7] | [8] | [9] | [10] | [13]

OCc1c[nH]c2ccccc12
inactive: [1] | [2] | [3] | [4] | [5] | [6] | [7] | [8] | [9] | [10] | [11] | [13] | [12]
